Experimental findings from PubChem BioAssay (NCATS) are described below.

Molecules are shown by their SMILES. Inconclusive results are not listed. Calls of active or inactive are those of the source. Unless noted, calls follow the shape of the dose curve; as a rule, active = well fitted curve in the direction sought with a large enough effect; inconclusive = small, poorly fitted or top-dose-only effect, or another doubt; inactive = no such curve, though single readings can be large; an effect the other way counts as inactive or inconclusive.

Experiment [1] addresses Thyrotropin-releasing hormone receptor (Homo sapiens) (UniProt P34981). Kind of experiment: qHTS for Small Molecule Agonists and Allosteric Enhancers of Human TRH Receptor: Validation Screen for Agonists (AID 493127;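 active = calcium activation more than 3 SD above the typical response in the agonist read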;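 also: intracellular calcium rise by fluo-8 fluorescence before TRH EC20 addition; 0% is about no effect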). The note with it: TRH receptor agonist cell assay; at 2 µM; hits give high values. The gist of the method: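 Compounds are added by online pintool to dye-loaded TRHR cells while fluorescence is recorded every second. A rise in calcium signal during the agonist read marks activation; a later 10 nM TRH addition (EC20) serves the separate enhancer mode.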
(Quantitative high-throughput screening tests each substance at several concentrations.)

Experiment [2] concerns the target Androgen receptor (Homo sapiens) (UniProt P10275). As to the kind of experiment: qHTS assay for small molecule agonists of androgen receptor signaling (AID 588515; active = well fitted curve in the direction sought with a large enough effect in the signal ratio, with a control signal flat; the % refers to the signal ratio; also: % is scaled to controls: 0 for no effect and ±100 for the full control effect). The note with it: AR-UAS-bla HEK293, beta-lactamase ratio, agonist 16 h; hits give high values. The gist of the method:
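Stimulation of an AR-responsive β-lactamase reporter in GripTite HEK293 cells was measured after 16 h compound exposure at 37 °C, via CCF4 fluorescence after 2 h RT. EC50 from Hill fits, normalized to R1881 at 30 nM.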

For experiment [3], the target named is Thyroid hormone receptor beta (Homo sapiens) (UniProt P10828). As to the kind of experiment: qHTS assay for small molecule agonists of thyroid hormone receptor beta signaling (AID 588545; calls by dose curve;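 also: 0% = DMSO only and 100% = 10 nM T3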). The note with it: TR-UAS-bla GripTite HEK 293, beta-lactamase ratio, agonist mode, 18 h, percent of T3 response, DMSO as zero; series mostly up to 76.7 µM. The gist of the method:
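Stimulation of a TR-driven beta-lactamase reporter was quantified in GripTite HEK 293 cells. Compound series ran for 18 hrs; curves were normalized to T3 and DMSO controls and fitted to yield EC50.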

A short description of experiment [4]: qHTS assay for small molecule activators of the nuclear factor-kappa B (NF-kB) signaling pathway (AID 651749; active = well fitted activation curve with a large enough effect in the signal ratio; the % refers to the signal ratio; also: % of control where 0% means no effect). The settings on record: NF-kB-bla ME-180 cells, beta-lactamase FRET ratio, 16 h; hits give high values. The gist of the method: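 Human ME-180 cervical cells with an NF-kB-bla construct; compounds added via 23 nL pin transfer, DMSO as vehicle; incubation 16 hr. Reporter activity measured by FRET disruption.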

Experiment [5] in a line: qHTS assay for environmental chemicals that activate the Aryl hydrocarbon Receptor (AhR) signaling pathway (AID 651777). Also: % of control where 0% means no effect; nearly all actives have a fitted effect of over 15% in size. The note with it: 1A2-DRE human hepatoma cells, luciferase, 24 h; activation: hits give high values. The gist of the method: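 Human hepatoma 1A2-DRE cells stably carrying a DRE/CYP1A2 promoter–luciferase reporter, 1,200 cells/well, exposed to compound 24 hr at 37 C. Luciferase read by One-Glo luminescence after 30 min at room temperature; increased signal marks AhR activation.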

A short description of experiment [6]: qHTS assay for small molecule agonists of the antioxidant response element (ARE) signaling pathway measured by Nrf2-dependant transcriptional activity (AID 720636; active = well fitted curve in the direction sought with a large enough effect in the repeat runs; an effect the other way counts as inactive or inconclusive; also: % of control where 0% means no effect). The note with it: ARE-luc HepG2, Nrf2 luciferase reporter, 16 h; series mostly up to 92.4 µM. The gist of the method: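 ARE-luc HepG2 cells carrying an Nrf2-responsive luciferase reporter, in medium with 1% dialyzed FBS, exposed to compound for 16 hr at 37 C, 5% CO2. Luminescence read 30 min after ONE-Glo addition.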

Experiment [7] in a line: qHTS assay for small molecule agonists of the antioxidant response element (ARE) signaling pathway measured by Nrf2-dependant transcriptional activity - cell viability counter screen (AID 720653; active = well fitted curve in the direction sought with a large enough effect in the repeat runs; an effect the other way counts as inactive or inconclusive; also: % is scaled to controls: 0 for no effect and ±100 for the full control effect). The settings on record: ARE-bla HepG2 viability, CellTiter-Glo ATP luminescence, 16 h; hits give low values. The gist of the method:
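ARE-bla HepG2 cells (2,000/well) rested 5 hrs at 37C/5% CO2, then exposed to compounds in DMSO for 16 hrs. Viability was read in the same wells as intracellular ATP by luminescence, 30 min at room temperature after reagent addition.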

A short description of experiment [8]: qHTS assay for cell viability of HEK293 cells (AID 743288). Also: % is scaled to controls: 0 for no effect and ±100 for the full control effect; nearly all actives have a fitted effect of over 50% in size. The settings on record: ATP luminescence (CellTiter-Glo), 18 h, hits give low values. The gist of the method:
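After 18 h compound exposure at 37 C, parental HEK293 cells (2,000/well) are lysed with CellTiter-Glo and luminescence is read following 30 min at room temperature.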

Experiment [9] can be described thus: qHTS assay for cell viability of the p53RE-bla HCT-116 cell line (AID 743292). Also: potency is read from the fitted curve at half-maximal effect; nearly all actives have a fitted effect of over 55% in size. The settings on record: p53RE-bla HCT-116 viability, ATP luminescence, 16 h; series mostly up to 95 µM. The gist of the method: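 CellSensor p53RE-bla HCT-116 cells (4,000/well) pre-incubated 5 h at 37 C, then exposed to compounds in DMSO for 16 h at 37 C. Viability read as ATP content by CellTiter-Glo luminescence after 30 min at room temperature.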

Experiment [10] can be described thus: Primary qHTS for small molecule stabilizers of the endoplasmic reticulum resident proteome: Secreted ER Calcium Modulated Protein (SERCaMP) assay (AID 1508630). Also: % is scaled to controls: 0 for no effect and ±100 for the full control effect. The settings on record: SH-SY5Y GLuc-SERCaMP (Gaussia luciferase released on ER calcium loss) secretion, thapsigargin, luminescence; series mostly up to 38.4 µM. The gist of the method:
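The SH-SY5Y reporter protocol was run at 3 concentrations up to 38.3 uM (primary) or 11 concentrations (follow-up): 16 h compound, 100 nM thapsigargin for 4 h, then extracellular luciferase luminescence.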

The nature of experiment [11]: Validation screen for small molecules that induce DNA re-replication in MCF 10A normal breast cells (AID 463097). Also: 0% is about no effect; nearly all actives have a fitted effect of over 60% in size. The settings on record: MCF 10A cells, DNA re-replication phenotype imaging; series mostly up to 46.1 µM. The gist of the method:
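Readout: Hoechst nuclear fluorescence intensity, 405 ex / 500-530 em, by scanning plate imager; re-replication scored as increase in nuclei with elevated DNA content. Cells exposed to compound 48 hr, 37 C, 5% CO2 beforehand.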

The target of experiment [12] is M-phase phosphoprotein 8 (Homo sapiens) (UniProt Q99549). As to the kind of experiment: qHTS Validation Assay for Inhibitors for MPP8 Chromodomain Interactions with Methylated Histone Tails (AID 488949).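 Also: AlphaScreen signal from MPP8 chromodomain bound to biotinylated H3K9me3 peptide; top concentration of the series differs between compounds; % is scaled to controls: 0 for no effect and ±100 for the full control effect; nearly all actives have a fitted effect of over 55% in size.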 The settings on record: AlphaScreen MPP8 binding to H3K9me3 peptide; series mostly up to 114 µM. The gist of the method:
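MPP8 (50 nM) was preincubated with biotinylated H3(1-18)K9me3 peptide (50 nM) in PBS pH 7.4, 0.01% Tween-20 for 30 min at room temperature, then with compounds for 30 min; binding was detected by AlphaScreen.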

Experiment [13] in a line: S16 Schwann cell viability assay (CellTiter-Glo assay) (AID 624031).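 Also: plate controls were DMSO-treated cells for no effect and cell-free wells for full effect; nearly all actives have a fitted effect of over 70% in size.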 The settings on record: S16 rat Schwann cells viability, 24 h; series mostly up to 57.5 µM. The gist of the method: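 Native S16 rat Schwann cells, 500-750 cells/well in DMEM with 10% FBS, dosed with compound after overnight culture and incubated 24h at 37 degree Celsius/5% CO2. Viability by CellTiter-Glo luminescence; % activity normalized to no-cell wells and DMSO-treated cells.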
On the technique in general: ATP-based viability assays read luminescence as a measure of living cells.

A short description of experiment [14]: S16 Schwann cell PMP22 intronic element beta-lactamase assay (AID 624044; calls by dose curve;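 also: 0% = DMSO and -100% = potassium clavulanate positive control; nearly all actives have a fitted effect of over 15% in size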). The note with it: S16 rat Schwann cells, PMP22 element beta-lactamase FRET, 24 h; series mostly up to 38.3 µM. The gist of the method: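 Beta-lactamase reporter under a PMP22 intronic regulatory element in stable S16 rat Schwann cells; 24 h compound exposure. 460 nm blue signal normalized between DMSO (0%) and potassium clavulanate, with 535 nm FRET tracking viability; curves classed by r2 and response.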

Experiment [15] addresses Rap guanine nucleotide exchange factor 3 (Homo sapiens) (UniProt O95398). Kind of experiment: Confirmatory qHTS for antagonist of cAMP-regulated guanine nucleotide exchange factor 3 (EPAC1) (AID 1645880).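 Also: plate controls were DMSO only for no effect and full effect of the ATA control for full effect; nearly all actives have a fitted effect of over 55% in size.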 The settings on record: EPAC1 Rap1B-BODIPY-GDP exchange, fluorescence; series mostly up to 115 µM. The gist of the method:
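Released BODIPY-GDP fluoresces less than Rap1-bound BODIPY-GDP; the signal is followed at 480/540 nm at 5-min intervals over 30 min, after 5 min at room temperature. Reactions contain 100 nM EPAC1, 250 nM RAP1B-BODIPY-GDP and 50 uM GDP; results are normalized to ATA and DMSO.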

Experiment [16] shares this target. As to the kind of experiment: Confirmatory qHTS for agonist of cAMP-regulated guanine nucleotide exchange factor 3 (EPAC1) (AID 1645881).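 Also: EPAC1 catalysed release of BODIPY-GDP from Rap1B seen as fluorescence loss; nearly all actives have a fitted effect of over 75% in size.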 The note with it: EPAC1 Rap1B BODIPY-GDP exchange fluorescence, 100% = cAMP control response; series mostly up to 154 µM.
In experiment [17] the target is Rap guanine nucleotide exchange factor 4 (Homo sapiens) (UniProt Q8WZA2). As to the kind of experiment: Confirmatory qHTS for agonist of cAMP-regulated guanine nucleotide exchange factor 4 (EPAC2) (AID 1645884). Also: % is scaled to controls: 0 for no effect and ±100 for the full control effect; nearly all actives have a fitted effect of over 65% in size. The note with it: EPAC2 GEF activity, Rap1B-BODIPY-GDP fluorescence, percent relative to cAMP agonist control; series mostly up to 154 µM.
Sequence of Rap guanine nucleotide exchange factor 4 (Homo sapiens) (Q8WZA2 whole entry, looked up): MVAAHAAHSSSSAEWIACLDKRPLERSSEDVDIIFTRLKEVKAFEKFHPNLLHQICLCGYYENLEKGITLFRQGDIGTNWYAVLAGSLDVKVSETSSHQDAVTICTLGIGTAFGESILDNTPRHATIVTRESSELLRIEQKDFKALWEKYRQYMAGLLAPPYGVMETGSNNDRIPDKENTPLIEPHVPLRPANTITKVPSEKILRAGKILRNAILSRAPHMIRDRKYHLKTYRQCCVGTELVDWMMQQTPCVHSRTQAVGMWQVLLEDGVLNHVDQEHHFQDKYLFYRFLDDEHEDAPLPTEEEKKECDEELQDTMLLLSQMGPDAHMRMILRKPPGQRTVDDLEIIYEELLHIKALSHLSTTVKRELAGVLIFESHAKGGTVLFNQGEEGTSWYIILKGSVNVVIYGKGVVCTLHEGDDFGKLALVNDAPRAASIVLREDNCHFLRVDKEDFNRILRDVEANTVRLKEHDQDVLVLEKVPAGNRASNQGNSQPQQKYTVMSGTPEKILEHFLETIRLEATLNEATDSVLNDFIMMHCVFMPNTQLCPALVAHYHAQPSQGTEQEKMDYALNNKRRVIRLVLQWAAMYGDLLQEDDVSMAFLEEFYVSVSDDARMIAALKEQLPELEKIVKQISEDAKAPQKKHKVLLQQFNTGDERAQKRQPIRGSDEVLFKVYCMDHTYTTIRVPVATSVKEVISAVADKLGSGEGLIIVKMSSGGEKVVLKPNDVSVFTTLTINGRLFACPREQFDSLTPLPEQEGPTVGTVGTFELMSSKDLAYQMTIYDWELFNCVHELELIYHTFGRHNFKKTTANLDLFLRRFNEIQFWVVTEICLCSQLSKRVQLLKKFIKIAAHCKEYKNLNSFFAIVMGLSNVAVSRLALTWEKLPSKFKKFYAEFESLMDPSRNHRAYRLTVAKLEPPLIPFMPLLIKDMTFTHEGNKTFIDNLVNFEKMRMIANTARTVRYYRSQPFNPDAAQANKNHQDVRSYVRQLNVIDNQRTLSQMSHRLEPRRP
Experiment [18] shares this target. As to the kind of experiment: Confirmatory qHTS for antagonist of cAMP-regulated guanine nucleotide exchange factor 4 (EPAC2) (AID 1645885). Also: % is scaled to controls: 0 for no effect and ±100 for the full control effect; nearly all actives have a fitted effect of over 25% in size. The settings on record: EPAC2 Rap1B-BODIPY-GDP exchange fluorescence, biochemical; series mostly up to 114 µM.
In experiment [19] the target is Rap guanine nucleotide exchange factor 3 (Homo sapiens) (UniProt O95398). Kind of experiment: Counterscreen qHTS for antagonist of cAMP-regulated guanine nucleotide exchange factor 3 (EPAC1) (AID 1645888). Also: % of control where 0% means no effect. The settings on record: Rap1B-BODIPY-GDP nucleotide exchange, fluorescence; series mostly up to 30.8 µM. The gist of the method:
(§1)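 Measured: fluorescence of BODIPY-GDP bound to Rap1B, which falls as exchange proceeds. Conditions include 50 uM competing GDP, 5 and 30 min reads, and a later cAMP challenge for antagonist detection.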

The target is the same in experiment [20]. Kind of experiment: Counterscreen qHTS for agonist of cAMP-regulated guanine nucleotide exchange factor 3 (EPAC1) (AID 1645889). Also: % of control where 0% means no effect; nearly all actives have a fitted effect of over 40% in size. The note with it: EPAC1 Rap1B-BODIPY-GDP exchange, fluorescence; series mostly up to 154 µM. The gist of the method: as §1
A general note: A counterscreen serves to expose hits that act by an unwanted route or on another target.

Sequence of Rap guanine nucleotide exchange factor 3 (Homo sapiens) (O95398 whole entry, looked up): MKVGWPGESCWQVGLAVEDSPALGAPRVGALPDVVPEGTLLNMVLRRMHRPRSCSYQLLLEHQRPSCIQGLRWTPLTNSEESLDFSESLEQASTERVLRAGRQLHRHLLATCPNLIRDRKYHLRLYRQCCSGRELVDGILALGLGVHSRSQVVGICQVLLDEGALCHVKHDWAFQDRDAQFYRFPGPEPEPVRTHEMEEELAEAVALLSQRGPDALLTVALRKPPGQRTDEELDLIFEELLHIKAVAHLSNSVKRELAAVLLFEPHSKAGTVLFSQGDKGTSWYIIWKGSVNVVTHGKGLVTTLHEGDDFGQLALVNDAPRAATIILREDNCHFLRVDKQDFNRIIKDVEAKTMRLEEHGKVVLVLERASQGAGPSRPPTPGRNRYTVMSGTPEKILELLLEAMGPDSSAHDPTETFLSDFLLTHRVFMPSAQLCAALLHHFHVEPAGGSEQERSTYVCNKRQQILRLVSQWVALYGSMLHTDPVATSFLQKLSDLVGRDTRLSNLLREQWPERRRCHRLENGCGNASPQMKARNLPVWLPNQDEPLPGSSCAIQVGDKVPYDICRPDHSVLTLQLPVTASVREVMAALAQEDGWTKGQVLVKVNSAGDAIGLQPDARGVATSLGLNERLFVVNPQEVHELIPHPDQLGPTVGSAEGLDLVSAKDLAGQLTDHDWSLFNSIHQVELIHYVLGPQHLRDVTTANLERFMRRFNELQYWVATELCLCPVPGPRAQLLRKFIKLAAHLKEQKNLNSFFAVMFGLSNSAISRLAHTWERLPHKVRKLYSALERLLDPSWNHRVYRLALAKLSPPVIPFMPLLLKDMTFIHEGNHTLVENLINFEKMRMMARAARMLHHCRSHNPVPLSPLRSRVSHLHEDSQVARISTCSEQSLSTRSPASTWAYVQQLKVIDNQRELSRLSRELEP
Sequence of Androgen receptor (Homo sapiens) (P10275 whole entry, looked up): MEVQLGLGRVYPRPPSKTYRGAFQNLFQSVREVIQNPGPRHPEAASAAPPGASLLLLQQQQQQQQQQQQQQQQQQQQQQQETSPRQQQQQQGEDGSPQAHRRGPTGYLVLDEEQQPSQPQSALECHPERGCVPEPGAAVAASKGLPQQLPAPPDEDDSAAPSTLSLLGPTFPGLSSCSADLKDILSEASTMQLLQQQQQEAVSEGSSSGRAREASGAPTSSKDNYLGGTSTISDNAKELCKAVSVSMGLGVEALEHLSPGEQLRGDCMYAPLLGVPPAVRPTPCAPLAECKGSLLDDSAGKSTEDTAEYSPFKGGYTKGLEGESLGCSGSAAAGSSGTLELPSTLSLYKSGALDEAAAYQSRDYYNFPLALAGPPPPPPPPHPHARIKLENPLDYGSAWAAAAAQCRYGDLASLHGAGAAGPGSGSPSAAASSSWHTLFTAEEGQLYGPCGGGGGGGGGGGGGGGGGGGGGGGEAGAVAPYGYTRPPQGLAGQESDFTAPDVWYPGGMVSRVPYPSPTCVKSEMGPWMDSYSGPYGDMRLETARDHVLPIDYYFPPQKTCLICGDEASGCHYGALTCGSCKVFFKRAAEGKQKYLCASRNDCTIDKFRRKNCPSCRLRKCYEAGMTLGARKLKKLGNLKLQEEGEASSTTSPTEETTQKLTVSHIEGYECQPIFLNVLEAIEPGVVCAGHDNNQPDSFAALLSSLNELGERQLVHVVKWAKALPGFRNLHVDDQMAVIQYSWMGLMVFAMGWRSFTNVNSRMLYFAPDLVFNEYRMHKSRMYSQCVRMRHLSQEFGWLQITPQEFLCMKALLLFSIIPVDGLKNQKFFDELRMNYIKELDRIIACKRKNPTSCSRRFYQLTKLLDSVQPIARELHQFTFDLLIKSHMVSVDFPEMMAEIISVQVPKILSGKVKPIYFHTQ
Sequence of M-phase phosphoprotein 8 (Homo sapiens) (Q99549 whole entry, looked up): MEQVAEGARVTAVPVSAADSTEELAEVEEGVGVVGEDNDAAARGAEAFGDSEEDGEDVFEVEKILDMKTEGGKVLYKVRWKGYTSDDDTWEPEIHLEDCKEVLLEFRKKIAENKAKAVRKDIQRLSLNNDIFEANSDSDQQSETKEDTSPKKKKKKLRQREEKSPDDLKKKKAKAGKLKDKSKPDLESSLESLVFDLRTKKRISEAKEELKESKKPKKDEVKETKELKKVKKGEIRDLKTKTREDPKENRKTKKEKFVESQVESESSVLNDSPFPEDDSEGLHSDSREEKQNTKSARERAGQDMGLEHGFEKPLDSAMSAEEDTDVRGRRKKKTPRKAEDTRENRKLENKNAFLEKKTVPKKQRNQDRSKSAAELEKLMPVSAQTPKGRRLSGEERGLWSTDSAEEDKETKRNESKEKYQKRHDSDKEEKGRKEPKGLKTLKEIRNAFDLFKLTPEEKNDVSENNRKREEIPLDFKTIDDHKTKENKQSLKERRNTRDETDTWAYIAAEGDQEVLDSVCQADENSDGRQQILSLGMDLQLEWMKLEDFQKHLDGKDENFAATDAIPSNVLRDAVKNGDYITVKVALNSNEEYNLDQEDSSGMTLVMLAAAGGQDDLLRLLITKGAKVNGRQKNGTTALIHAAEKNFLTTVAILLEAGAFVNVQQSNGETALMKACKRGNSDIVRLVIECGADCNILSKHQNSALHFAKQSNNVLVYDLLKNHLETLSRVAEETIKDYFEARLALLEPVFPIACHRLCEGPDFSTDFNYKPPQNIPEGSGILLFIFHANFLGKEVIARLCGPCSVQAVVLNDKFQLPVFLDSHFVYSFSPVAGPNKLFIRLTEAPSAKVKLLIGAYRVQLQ
Sequence of Thyroid hormone receptor beta (Homo sapiens) (P10828 whole entry, looked up): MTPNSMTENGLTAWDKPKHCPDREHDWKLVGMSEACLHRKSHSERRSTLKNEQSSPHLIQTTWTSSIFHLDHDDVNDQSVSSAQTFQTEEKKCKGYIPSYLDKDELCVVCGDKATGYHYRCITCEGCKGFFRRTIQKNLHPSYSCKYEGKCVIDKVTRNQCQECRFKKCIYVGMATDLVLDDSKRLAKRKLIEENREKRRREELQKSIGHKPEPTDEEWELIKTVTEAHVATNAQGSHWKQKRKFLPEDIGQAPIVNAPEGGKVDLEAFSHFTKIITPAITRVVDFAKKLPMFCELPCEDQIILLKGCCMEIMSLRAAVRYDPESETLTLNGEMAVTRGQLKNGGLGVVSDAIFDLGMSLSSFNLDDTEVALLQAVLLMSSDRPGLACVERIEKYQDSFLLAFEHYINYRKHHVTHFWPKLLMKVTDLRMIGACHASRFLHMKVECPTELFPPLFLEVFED
Sequence of Thyrotropin-releasing hormone receptor (Homo sapiens) (P34981 whole entry, looked up): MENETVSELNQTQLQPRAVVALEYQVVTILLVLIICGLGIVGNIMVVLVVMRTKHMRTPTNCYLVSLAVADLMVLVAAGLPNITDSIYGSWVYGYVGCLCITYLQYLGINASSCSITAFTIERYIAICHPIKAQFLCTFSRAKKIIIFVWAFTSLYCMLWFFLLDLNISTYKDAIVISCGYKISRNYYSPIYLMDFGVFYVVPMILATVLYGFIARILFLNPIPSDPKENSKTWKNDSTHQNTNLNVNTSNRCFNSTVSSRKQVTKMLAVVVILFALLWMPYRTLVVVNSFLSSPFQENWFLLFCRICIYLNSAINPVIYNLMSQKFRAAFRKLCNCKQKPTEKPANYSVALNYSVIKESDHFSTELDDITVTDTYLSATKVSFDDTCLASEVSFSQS

In the case of `CN(CCOc1ccc(C[C@H](Nc2ccccc2C(=O)c2ccccc2)C(=O)O)cc1)c1ccccn1`, the activation in experiment [1] was 2.06% (inactive); in [2], -13.2% (inactive); in experiment [4], 1.83% (inactive); in [5], 3.94% (inactive). In addition, the result in [3] and in experiment [6] was inactive. Also, the max response in experiment [7] was 2.06% (inactive); in [8] it was -5.97% (inactive). The Potency in experiment [9] was 50.1 µM (active). Also, the Potency result in experiment [10] is “inactive”.

Turning to `C[C@H]1CC2[C@@H]3CCC4=CC(=O)C=C[C@]4(C)[C@@]3(F)[C@@H](O)C[C@]2(C)[C@@]1(O)C(=O)CO` (stereo not given in full), in [11], the outcome was inactive. The Potency entry in experiment [12] was “inactive”.

As to `CC(/C=C1\SC(=S)N(CC(=O)O)C1=O)=C\c1ccccc1`, the call in [13], in experiment [14], in [16], in experiment [17], in experiment [19] and in [20] was inactive. The Potency result in experiment [15] and in experiment [18] was “inactive” in each case.
